# Numbering of substitutions follows the chain as printed.
# Columns and labels:
# Assay in all cases: PBM; 200 nM protein, PBS
# Conditions in all cases: dsDNA, one strand shown
# HOXA7 [1] = biological target: HOXA7 (Homo sapiens, UniProt P31268 116-202)
# HOXA7 [2] = biological target: HOXA7 (Homo sapiens, UniProt P31268 116-202, W177C)
# PAX4 [3] = biological target: T1, PAX4 (Homo sapiens, UniProt O43316 9-242, R200K)
# T1 sequence: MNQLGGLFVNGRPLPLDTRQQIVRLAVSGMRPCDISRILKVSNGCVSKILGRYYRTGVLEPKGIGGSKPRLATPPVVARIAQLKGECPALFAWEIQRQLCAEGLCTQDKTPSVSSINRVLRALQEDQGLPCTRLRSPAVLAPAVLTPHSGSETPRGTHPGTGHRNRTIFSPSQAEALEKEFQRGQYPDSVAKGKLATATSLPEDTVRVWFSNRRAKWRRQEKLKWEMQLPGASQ
# PAX4 [4] = biological target: T2, PAX4 (Homo sapiens, UniProt O43316 9-242)
# T2 sequence: T1 sequence with K192R
# PAX4 [5] = biological target: T3, PAX4 (Homo sapiens, UniProt O43316 9-242, R200Q)
# T3 sequence: T1 sequence with K192Q
# PAX4 [6] = biological target: T4, PAX4 (Homo sapiens, UniProt O43316 9-242, F177V)
# T4 sequence: T1 sequence with F169V, K192R
# PAX4 [7] = biological target: T5, PAX4 (Homo sapiens, UniProt O43316 9-242, F177Y)
# T5 sequence: T1 sequence with F169Y, K192R
# PAX4 [8] = biological target: T6, PAX4 (Homo sapiens, UniProt O43316 9-242, R227W)
# T6 sequence: T1 sequence with K192R, R219W
# ALX3 [9] = biological target: ALX3 (Homo sapiens, UniProt O95076 139-225, N203Q)
# ALX3 [10] = biological target: ALX3 (Homo sapiens, UniProt O95076 139-225)
# ALX3 [11] = biological target: ALX3 (Homo sapiens, UniProt O95076 139-225, L168V)
# ALX3 [12] = biological target: ALX3 (Homo sapiens, UniProt O95076 139-225, N203S)
# MSX2 = MSX2 (Homo sapiens, UniProt P35548 130-214)
# HOXA2 [13] = biological target: HOXA2 (Homo sapiens, UniProt O43364 129-215, R185T)
# HOXA2 [14] = biological target: HOXA2 (Homo sapiens, UniProt O43364 129-215, R185K)
# HOXA2 [15] = biological target: HOXA2 (Homo sapiens, UniProt O43364 129-215, Y150S)
# HOXA2 [16] = biological target: HOXA2 (Homo sapiens, UniProt O43364 129-215)
# Chain of HOXA2 (Homo sapiens, UniProt O43364 129-215) (O43364 129-215): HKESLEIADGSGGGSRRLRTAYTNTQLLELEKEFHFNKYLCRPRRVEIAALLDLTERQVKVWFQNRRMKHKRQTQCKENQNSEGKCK
# Chain of HOXA2 (Homo sapiens, UniProt O43364 129-215, R185K) (O43364 129-215 R185K): as the sequence (O43364 129-215) above, with R57K counted along it
# Chain of ALX3 (Homo sapiens, UniProt O95076 139-225, N203Q) (O95076 139-225 N203Q): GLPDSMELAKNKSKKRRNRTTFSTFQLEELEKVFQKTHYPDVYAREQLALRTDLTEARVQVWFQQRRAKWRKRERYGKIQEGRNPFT
# Chain of ALX3 (Homo sapiens, UniProt O95076 139-225) (O95076 139-225): as the sequence (O95076 139-225 N203Q) above, with Q65N counted along it
# Chain of ALX3 (Homo sapiens, UniProt O95076 139-225, N203S) (O95076 139-225 N203S): as the sequence (O95076 139-225 N203Q) above, with Q65S counted along it
# Chain of HOXA2 (Homo sapiens, UniProt O43364 129-215, Y150S) (O43364 129-215 Y150S): as the sequence (O43364 129-215) above, with Y22S counted along it
# Chain of ALX3 (Homo sapiens, UniProt O95076 139-225, L168V) (O95076 139-225 L168V): as the sequence (O95076 139-225 N203Q) above, with L30V, Q65N counted along it
# Chain of MSX2 (P35548 130-214): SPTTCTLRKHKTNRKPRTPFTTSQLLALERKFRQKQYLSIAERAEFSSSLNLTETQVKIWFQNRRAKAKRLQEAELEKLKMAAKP
# Chain of HOXA2 (Homo sapiens, UniProt O43364 129-215, R185T) (O43364 129-215 R185T): as the sequence (O43364 129-215) above, with R57T counted along it
# Chain of HOXA7 (Homo sapiens, UniProt P31268 116-202) (P31268 116-202): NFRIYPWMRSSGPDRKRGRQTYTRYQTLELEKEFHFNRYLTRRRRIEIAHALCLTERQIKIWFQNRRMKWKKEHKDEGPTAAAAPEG
# Chain of HOXA7 (Homo sapiens, UniProt P31268 116-202, W177C) (P31268 116-202 W177C): as the sequence (P31268 116-202) above, with W62C counted along it
sequence,measurement,setting,value
GAGCTGGC,binding signal,HOXA7 [1],"8.29 upbm affinity estimate (log intensity, higher = more binding, comparable within an allelic series)"
same,binding signal,HOXA7 [2],"8.35 upbm affinity estimate (log intensity, higher = more binding, comparable within an allelic series)"
GCCGGCGA,binding signal,PAX4 [3],"9.18 upbm affinity estimate (log intensity, higher = more binding, comparable within an allelic series)"
same,binding signal,PAX4 [4],"9.12 upbm affinity estimate (log intensity, higher = more binding, comparable within an allelic series)"
same,binding signal,PAX4 [5],"9.11 upbm affinity estimate (log intensity, higher = more binding, comparable within an allelic series)"
same,binding signal,PAX4 [6],"9.13 upbm affinity estimate (log intensity, higher = more binding, comparable within an allelic series)"
same,binding signal,PAX4 [7],"9.03 upbm affinity estimate (log intensity, higher = more binding, comparable within an allelic series)"
same,binding signal,PAX4 [8],"9.19 upbm affinity estimate (log intensity, higher = more binding, comparable within an allelic series)"
AATTAACC,binding signal,PAX4 [3],"11.6 upbm affinity estimate (log intensity, higher = more binding, comparable within an allelic series)"
same,binding signal,PAX4 [4],"12.1 upbm affinity estimate (log intensity, higher = more binding, comparable within an allelic series)"
same,binding signal,ALX3 [9],"8.33 upbm affinity estimate (log intensity, higher = more binding, comparable within an allelic series)"
same,binding signal,PAX4 [5],"11.9 upbm affinity estimate (log intensity, higher = more binding, comparable within an allelic series)"
same,binding signal,PAX4 [6],"10.4 upbm affinity estimate (log intensity, higher = more binding, comparable within an allelic series)"
same,binding signal,ALX3 [10],"12.3 upbm affinity estimate (log intensity, higher = more binding, comparable within an allelic series)"
same,binding signal,PAX4 [7],"10.8 upbm affinity estimate (log intensity, higher = more binding, comparable within an allelic series)"
same,binding signal,ALX3 [11],"9.89 upbm affinity estimate (log intensity, higher = more binding, comparable within an allelic series)"
same,binding signal,PAX4 [8],"10.8 upbm affinity estimate (log intensity, higher = more binding, comparable within an allelic series)"
same,binding signal,ALX3 [12],"8.5 upbm affinity estimate (log intensity, higher = more binding, comparable within an allelic series)"
AATTATCG,binding signal,ALX3 [9],"8.39 upbm affinity estimate (log intensity, higher = more binding, comparable within an allelic series)"
same,binding signal,MSX2,"13.4 upbm affinity estimate (log intensity, higher = more binding, comparable within an allelic series)"
same,binding signal,ALX3 [10],"12.3 upbm affinity estimate (log intensity, higher = more binding, comparable within an allelic series)"
same,binding signal,ALX3 [11],"9.82 upbm affinity estimate (log intensity, higher = more binding, comparable within an allelic series)"
same,binding signal,ALX3 [12],"8.5 upbm affinity estimate (log intensity, higher = more binding, comparable within an allelic series)"
AGCTGCCT,binding signal,HOXA7 [1],"8.26 upbm affinity estimate (log intensity, higher = more binding, comparable within an allelic series)"
same,binding signal,HOXA7 [2],"8.25 upbm affinity estimate (log intensity, higher = more binding, comparable within an allelic series)"
AATTATCA,binding signal,MSX2,"13.3 upbm affinity estimate (log intensity, higher = more binding, comparable within an allelic series)"
same,binding signal,PAX4 [7],"10.9 upbm affinity estimate (log intensity, higher = more binding, comparable within an allelic series)"
same,binding signal,ALX3 [11],"9.73 upbm affinity estimate (log intensity, higher = more binding, comparable within an allelic series)"
CCGAGGCC,binding signal,HOXA2 [13],"7.28 upbm affinity estimate (log intensity, higher = more binding, comparable within an allelic series)"
same,binding signal,HOXA2 [14],"10.4 upbm affinity estimate (log intensity, higher = more binding, comparable within an allelic series)"
same,binding signal,HOXA2 [15],"10.4 upbm affinity estimate (log intensity, higher = more binding, comparable within an allelic series)"
same,binding signal,HOXA2 [16],"7.27 upbm affinity estimate (log intensity, higher = more binding, comparable within an allelic series)"
TAATTGTA,binding signal,ALX3 [9],"8.59 upbm affinity estimate (log intensity, higher = more binding, comparable within an allelic series)"
same,binding signal,PAX4 [6],"10.5 upbm affinity estimate (log intensity, higher = more binding, comparable within an allelic series)"
same,binding signal,MSX2,"13.6 upbm affinity estimate (log intensity, higher = more binding, comparable within an allelic series)"
same,binding signal,ALX3 [12],"8.7 upbm affinity estimate (log intensity, higher = more binding, comparable within an allelic series)"
CAGGCCGG,binding signal,HOXA2 [13],"7.05 upbm affinity estimate (log intensity, higher = more binding, comparable within an allelic series)"
same,binding signal,HOXA2 [14],"10.1 upbm affinity estimate (log intensity, higher = more binding, comparable within an allelic series)"
same,binding signal,HOXA2 [15],"10.3 upbm affinity estimate (log intensity, higher = more binding, comparable within an allelic series)"
same,binding signal,HOXA2 [16],"7.13 upbm affinity estimate (log intensity, higher = more binding, comparable within an allelic series)"
AATTATCT,binding signal,PAX4 [3],"11.7 upbm affinity estimate (log intensity, higher = more binding, comparable within an allelic series)"
same,binding signal,PAX4 [4],"12.2 upbm affinity estimate (log intensity, higher = more binding, comparable within an allelic series)"
same,binding signal,ALX3 [9],"8.49 upbm affinity estimate (log intensity, higher = more binding, comparable within an allelic series)"
same,binding signal,PAX4 [5],"11.9 upbm affinity estimate (log intensity, higher = more binding, comparable within an allelic series)"
same,binding signal,PAX4 [6],"10.5 upbm affinity estimate (log intensity, higher = more binding, comparable within an allelic series)"
same,binding signal,MSX2,"13.5 upbm affinity estimate (log intensity, higher = more binding, comparable within an allelic series)"
same,binding signal,ALX3 [10],"12.4 upbm affinity estimate (log intensity, higher = more binding, comparable within an allelic series)"
same,binding signal,PAX4 [7],"11 upbm affinity estimate (log intensity, higher = more binding, comparable within an allelic series)"
same,binding signal,ALX3 [11],"9.85 upbm affinity estimate (log intensity, higher = more binding, comparable within an allelic series)"
same,binding signal,PAX4 [8],"10.9 upbm affinity estimate (log intensity, higher = more binding, comparable within an allelic series)"
same,binding signal,ALX3 [12],"8.6 upbm affinity estimate (log intensity, higher = more binding, comparable within an allelic series)"
GAACCCCC,binding signal,HOXA2 [13],"7.12 upbm affinity estimate (log intensity, higher = more binding, comparable within an allelic series)"
same,binding signal,HOXA2 [14],"10 upbm affinity estimate (log intensity, higher = more binding, comparable within an allelic series)"
same,binding signal,MSX2,"9.41 upbm affinity estimate (log intensity, higher = more binding, comparable within an allelic series)"
same,binding signal,HOXA2 [15],"10.3 upbm affinity estimate (log intensity, higher = more binding, comparable within an allelic series)"
same,binding signal,HOXA2 [16],"7.05 upbm affinity estimate (log intensity, higher = more binding, comparable within an allelic series)"

# Source: article PMC11006913
